# Source: PubChem BioAssay (several laboratories)
# Most compounds without a hit are left out; they make up all but 3% or so of the library.
# CHT inh: inhibits the human high affinity choline transporter; 0.86% of 310,000 active; B-score at 10 µM; AID 488975; CHT-expressing cells, membrane potential dye, choline response; active compounds read low; Q9GZV3;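 active means B-score over 3 SD under the library average, and starting fluorescence ratio not unusually high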;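 further: choline stimulus applied at its EC90 after an EC20 pre-addition; B-score computed on integrated fluorescence ratio after choline addition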
# Target sequence (Q9GZV3 whole entry, looked up): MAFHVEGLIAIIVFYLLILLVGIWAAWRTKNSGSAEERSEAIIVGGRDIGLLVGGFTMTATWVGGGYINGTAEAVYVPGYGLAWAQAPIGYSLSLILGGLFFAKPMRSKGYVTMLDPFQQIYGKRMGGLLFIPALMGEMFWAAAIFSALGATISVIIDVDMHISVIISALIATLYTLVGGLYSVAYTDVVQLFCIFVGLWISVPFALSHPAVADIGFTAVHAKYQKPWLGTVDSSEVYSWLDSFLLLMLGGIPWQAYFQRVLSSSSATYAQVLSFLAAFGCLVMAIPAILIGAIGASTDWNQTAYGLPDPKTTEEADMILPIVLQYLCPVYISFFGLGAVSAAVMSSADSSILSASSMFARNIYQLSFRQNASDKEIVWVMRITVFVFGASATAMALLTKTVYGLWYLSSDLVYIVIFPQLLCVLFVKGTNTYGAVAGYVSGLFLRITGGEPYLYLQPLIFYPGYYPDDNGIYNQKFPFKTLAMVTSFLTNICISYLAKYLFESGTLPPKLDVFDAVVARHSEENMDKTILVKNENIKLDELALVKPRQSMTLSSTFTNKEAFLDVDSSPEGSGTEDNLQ
# Mot1-301 SUMO: SUMOylation pathway inhibition by Mot1-301 growth rescue. S. cerevisiae Mot1-301 growth rescue, ATP luminescence, 38.5C; percent above DMSO median, 100 means doubled. growth rescue, % at 18.8 µM. 1% of 320,000 active. AID 2716;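 active means every valid replicate shows activation above 250% relative to neutral control wells; inactive means the rest, any valid replicate at or below 250%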;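 further: OY570 slx delta 5 strain wells were the positive control but not used for scaling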
# A1 inh: inhibitors of the anti-apoptotic protein A1, read as caspase activation; MEF A1-2A-BIM cells, Caspase-Glo 3/7 luminescence, 3 h; percent of clofoctol response, vehicle zero; caspase activation, % (test concentration not listed); 0.066% of 330,000 active; AID 2462;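 active means over half of replicate activation scores above 10%, or exactly half above 10 with the replicate mean above 10; inconclusive means replicate mean below 10 yet half the replicates above 10; inactive means over half of replicates below 10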
# CHT allo act: human CHT allosteric activation; 0.49% of 310,000 active; AID 488977; B-score at 10 µM; CHT-expressing cells, membrane potential dye, choline EC20; active compounds read high; LV-AA mutant CHT in HEK293 cells; Q9GZV3;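 active means initial fluorescence not abnormally high and integrated response B-score, plate-corrected, over 3 SD above library mean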
# NALP3 yeast inh: NALP3 inhibition in yeast. 0.39% of 330,000 active. Yeast reconstituted NLRP3/ASC/caspase-1, beta-gal luminescence, 24 h. inhibition, % at 10 µM;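 active means inhibition of 50% or more; inactive means inhibition below 50%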;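 further: plate controls were induced DMSO wells for no effect and uninduced yeast grown without galactose for full effect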
# NALP1 inh: NALP1 inhibition; S. cerevisiae NALP1/ASC/caspase-1 growth, X-gal OD620, 72 h; inhibition, % at 10 µM; 0.61% of 280,000 active; in the data active means inhibition mostly above about 24%, no sharp cut-off; inactive means mostly below about 32%
# CHT inh conf: human CHT inhibition, confirmatory screen; shares compounds with CHT inh; CHT-expressing cells, choline membrane potential dye; LV-to-AA substituted CHT, HEK293 cells; CHT activity remaining % of control (active compounds read low), % at 10 µM; 70% of 2,400 active;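 active means choline transporter activity left, mean of duplicates at 10 µM, below buffer-only control mean minus 3 SD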;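 further: depolarization triggered by choline at its EC90 following an EC20 pre-addition; 0% = hemicholinium-3 full block and 100% = buffer-only control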
# HEK293 CHT ctr: counter-screen for CHT inhibitors: effect in parental HEK293 cells | AID 493222 | 4% of 2,400 active | membrane potential dye, choline response; active = decrease or increase beyond buffer ±3SD | shares compounds with CHT inh | membrane potential ratio readout (active if shifted either direction beyond buffer ±3SD; no single direction) at 10 µM;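 further: parental cells lack the transporter so any hit is non-specific; ratio is peak minus trough fluorescence over baseline after EC90 choline challenge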
# * hit, by the source's call; i = inactive; u = inconclusive; x = no result given.
SMILES,CHT inh,Mot1-301 SUMO,A1 inh,CHT allo act,NALP3 yeast inh,NALP1 inh,CHT inh conf,HEK293 CHT ctr
CC(C)c1ccc(/C=C(\NC(=O)c2ccccc2)C(=O)NCCCn2ccnc2)cc1,-8.2*,3,0,i,-1,-6,23%*,i
N#Cc1ccccc1COC(=O)c1cccnc1N,-5.7*,-7,0,i,22,12,65%*,i
COc1ccccc1N1CCN(C(=O)c2ccc(N(C)S(=O)(=O)c3ccccc3)cc2)CC1,i,-4,1,i,9,-2,x,x
CC(CNC(=O)c1ccc(OC2CCN(Cc3ccccn3)CC2)cc1)c1ccccc1 (configuration not stated),-12*,-7,2,i,13,8,10%*,i
CCOc1ccccc1C(=O)NC(C(=O)OCC(=O)Nc1nnc(-c2ccccc2)o1)C(C)C (configuration not stated),-5.7*,-3,0,i,4,22,i,i
CC1(C)Cc2cccc(Oc3cc(NN4CCCCC4)c([N+](=O)[O-])cc3[N+](=O)[O-])c2O1,i,-9,2,i,26,6,x,x
CCCc1cc(=O)[nH]c(SCC(=O)Nc2cccc3ccccc23)n1,i,-6,0,i,-4,-2,x,x
Cc1cccc(C(=O)NC(=S)NNC(=O)Cc2ccccc2)c1,-6.7*,-20,0,i,21,23,52%*,i
[O-][n+]1ccccc1/C=C/c1ccccc1,i,160,0,i,12,x,x,x
CCCC(C)NC(=O)CN(Cc1ccco1)S(=O)(=O)c1ccccc1 (configuration not stated),x,-12,0,x,2,x,x,x
Cc1ccc(C(=O)C[n+]2cccc3ccccc32)cc1,-6.5*,45,-1,i,13,36,29%*,i
COc1ccccc1N=Nc1nc(-c2ccccc2)c(-c2ccccc2)[nH]1,i,22,1,i,x,3,x,x
Cc1cc([N+](=O)[O-])nn1CC(=O)NCc1ccc(Cl)cc1,i,6,1,i,18,6,x,x
CC12CCC(=O)N1C(C(=O)Nc1nc(-c3ccccc3)cs1)CS2 (configuration not stated),i,215,0,i,2,x,x,x
CC(C)(C)n1ncc2c(=O)n(CC(=O)OCc3ccccc3)cnc21,-6.7*,-7,-3,i,8,18,i,i
CCC(C)Nc1ccc(NC(C)CC)cc1 (configuration not stated),x,74,0,x,5,x,x,x
Clc1c(-c2nnc3n2CCCCC3)sc2ccccc12,-5.3*,x,1,i,5,31,36%*,-8.5*
O=[N+]([O-])c1ccc(N=Nc2ncc[nH]2)cc1,i,-11,1,i,45,4,x,x
O=C(Nc1cccnc1)c1ccc(COc2ccccc2Cl)o1,-7.3*,152,1,i,15,7,56%*,i
CCc1c(C)nc2ncnn2c1Nc1ccc(C(C)=O)cc1,i,-21,0,i,-1,-2,x,x
O=C1NC(c2ccccc2)=C(c2ccc3ccccc3n2)C(c2ccncc2)N1 (configuration not stated),-6.3*,3,-1,i,4,2,47%*,i
COc1cccc(C2/C(=C(\O)c3ccc4c(c3)OCCO4)C(=O)C(=O)N2c2nnc(C)s2)c1 (configuration not stated),-5.7*,-8,0,i,12,-40,i,i
COc1ccc(/C=C2/SC(=S)N(NS(=O)(=O)c3ccccc3)C2=O)cc1,-4.9*,-2,-1,i,1,-9,45%*,i
N#CCCN(C(=O)COC(=O)CCc1nc2ccccc2c(=O)[nH]1)c1ccc(F)cc1,x,24,-1,x,10,x,x,x
Cc1occc1-c1nnc(SCC(=O)NC2CCC(C)CC2)o1 (configuration not stated),x,17,0,x,16,x,x,x
SMILES,CHT inh,Mot1-301 SUMO,A1 inh,CHT allo act,NALP3 yeast inh,NALP1 inh,CHT inh conf,HEK293 CHT ctr
CC1CC(C)CN(CCCNC(=O)CN2C(=O)CSc3ccc(S(=O)(=O)N4CCCCC4)cc32)C1 (configuration not stated),i,1,0,i,3,-11,x,x
Nc1c2ccccc2nc2ccccc12,i,4,1,i,-9,-10,x,x
O=C(Nc1ccc(F)c(Cl)c1)c1cccnc1,-6.1*,0,-1,i,16,14,i,i
Cc1ccc(-c2nnc(N3CC(C)OC(C)C3)c3ccccc23)cc1 (configuration not stated),-7.5*,-10,-1,i,11,8,59%*,i
CCOc1ccc(C(=O)NCC(=O)NCC(c2ccco2)N2CCCCC2)cc1 (configuration not stated),x,-7,-1,x,12,x,x,x
Cc1nnc(SCc2cc(=O)oc3ccc4ccccc4c23)n1Cc1ccccc1,i,-10,0,i,8,37,x,x
O=C(CCc1ccccc1)c1c(O)cc(O)cc1O,-7.9*,-3,-2,i,12,-12,40%*,i
O=C(O)CCN1CCc2ccccc2C1c1ccncc1 (configuration not stated),i,-10,u,i,-3,21,x,x
Cc1[nH]c2ccccc2c1C(=O)CN1CCN(C/C=C/c2ccccc2)CC1,i,-15,-1,i,-1,-6,x,x
Cc1cc(N=Nc2ccccc2)c(NCC(O)C(O)C(O)CO)cc1C (configuration not stated),-11*,x,0,i,17,-8,30%*,i
O=C(O)CCc1ccc(S(=O)(=O)Nc2cc(C(F)(F)F)ccc2N2CCCC2)cc1,x,x,x,x,9,x,x,x
COc1cccc(N2C(=NC(=O)C3CCCO3)SC3CS(=O)(=O)CC32)c1 (configuration not stated),i,-2,-2,i,8,-96,x,x
CN1CCN(NC(=O)c2cc(-c3ccccn3)nc3ccccc23)CC1,i,-16,u,i,-4,-2,x,x
CCC(C)C(NS(=O)(=O)c1ccc(C)cc1)C(=O)N1CCOCCOCCOCC1 (configuration not stated),i,-3,0,i,10,4,x,x
Cc1cc2nc(C)c(Cl)c(=O)n2[nH]1,-7.4*,-6,-1,i,11,10,20%*,i
CC(=O)Nc1ccc(Oc2ncccn2)c(Cl)c1,-5.6*,-3,0,i,4,3,i,i
